Laboratory results reported in the supplement of paper PMC10849652.
About 8,800 targets were measured; listed, in parts, are those with a hit and a random draw of the rest. About 0.5% of all pairs of compound and target were hits. A number with no mark means an inactive call.

Columns and labels:
Experiment in all cases: log2 fold change, soluble protein after heating vs DMSO (PISA); higher = thermal stabilisation; K562 lysate, 10 uM; active = over 0.2 and 3.5 SD of the protein, either way, in both replicates (recomputed)
lapatinib = compound: CS(=O)(=O)CCNCc1ccc(-c2ccc3ncnc(Nc4ccc(OCc5cccc(F)c5)c(Cl)c4)c3c2)o1 [lapatinib]
Summary of the method: (§1)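 Thermal stability, expressed as log-two fold change relative to solvent controls, is given from duplicates. Crude K562 extract in PBS pH 7.4 with 1 mM MgCl2, at 1 mg/mL protein, was treated with 10 μM compound for 30 min and heated in aliquots for 3 min across 48°C-58°C. After pooling, adjustment to 0.5% NP-40 at 4°C and centrifugation at 21,000xg for 90 min, supernatant protein was measured by TMTpro 16plex LC-MS/MS with channel sums equalised.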

pictilisib = compound: CS(=O)(=O)N1CCN(Cc2cc3nc(-c4cccc5[nH]ncc45)nc(N4CCOCC4)c3s2)CC1 [pictilisib]
Summary of the method: as §1

crizotinib = compound: C[C@@H](Oc1cc(-c2cnn(C3CCNCC3)c2)cnc1N)c1c(Cl)ccc(F)c1Cl [crizotinib]
Summary of the method: as §1

[1] = compound: C[C@H](C1=CC=C(C=C1)C(=O)NC2=C3C=CNC3=NC=C2)N
Summary of the method: as §1

duvelisib = compound: C[C@H](Nc1ncnc2nc[nH]c12)c1cc2cccc(Cl)c2c(=O)n1-c1ccccc1 [duvelisib]
Summary of the method: as §1

gandotinib = compound: Cc1cc(Nc2cc(CN3CCOCC3)c3nc(C)c(Cc4ccc(Cl)cc4F)n3n2)n[nH]1 [gandotinib]
Summary of the method: as §1

tozasertib = compound: Cc1cc(Nc2cc(N3CCN(C)CC3)nc(Sc3ccc(NC(=O)C4CC4)cc3)n2)n[nH]1 [tozasertib]
Summary of the method: as §1

doramapimod = compound: Cc1ccc(-n2nc(C(C)(C)C)cc2NC(=O)Nc2ccc(OCCN3CCOCC3)c3ccccc23)cc1 [doramapimod]
Summary of the method: as §1

bafetinib = compound: Cc1ccc(NC(=O)c2ccc(CN3CC[C@H](N(C)C)C3)c(C(F)(F)F)c2)cc1Nc1nccc(-c2cncnc2)n1 [bafetinib]
Summary of the method: as §1

[2] = compound: Cc1cccc(CC(=O)N2CCc3c2ccc(-c2cn(C)c4ncnc(N)c24)c3F)n1
Summary of the method: as §1

Sequence of UniProt Q14149 (Q14149 whole entry, looked up): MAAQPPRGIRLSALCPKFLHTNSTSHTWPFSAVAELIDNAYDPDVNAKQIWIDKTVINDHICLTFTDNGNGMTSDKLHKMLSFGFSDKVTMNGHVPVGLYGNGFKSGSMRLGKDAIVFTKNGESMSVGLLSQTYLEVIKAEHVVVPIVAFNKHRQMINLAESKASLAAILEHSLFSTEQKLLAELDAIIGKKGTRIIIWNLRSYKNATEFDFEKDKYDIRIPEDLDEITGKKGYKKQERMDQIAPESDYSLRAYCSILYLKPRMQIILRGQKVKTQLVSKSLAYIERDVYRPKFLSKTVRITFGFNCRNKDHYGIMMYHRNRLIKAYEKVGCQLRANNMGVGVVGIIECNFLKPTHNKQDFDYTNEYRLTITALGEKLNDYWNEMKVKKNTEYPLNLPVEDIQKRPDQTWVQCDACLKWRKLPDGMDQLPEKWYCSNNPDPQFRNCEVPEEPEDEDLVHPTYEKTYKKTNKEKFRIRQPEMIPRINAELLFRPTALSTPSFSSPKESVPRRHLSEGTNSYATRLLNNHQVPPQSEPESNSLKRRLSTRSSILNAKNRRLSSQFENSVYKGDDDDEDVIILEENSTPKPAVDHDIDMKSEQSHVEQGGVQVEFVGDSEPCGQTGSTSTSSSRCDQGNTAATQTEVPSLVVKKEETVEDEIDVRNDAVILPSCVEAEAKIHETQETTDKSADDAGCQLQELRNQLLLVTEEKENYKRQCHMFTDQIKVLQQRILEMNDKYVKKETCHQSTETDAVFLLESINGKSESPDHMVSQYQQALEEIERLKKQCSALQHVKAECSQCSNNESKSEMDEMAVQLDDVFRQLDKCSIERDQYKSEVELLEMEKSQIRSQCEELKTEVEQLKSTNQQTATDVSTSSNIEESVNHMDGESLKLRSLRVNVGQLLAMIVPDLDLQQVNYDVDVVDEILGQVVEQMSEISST
Sequence of UniProt Q68D91 (Q68D91 whole entry, looked up): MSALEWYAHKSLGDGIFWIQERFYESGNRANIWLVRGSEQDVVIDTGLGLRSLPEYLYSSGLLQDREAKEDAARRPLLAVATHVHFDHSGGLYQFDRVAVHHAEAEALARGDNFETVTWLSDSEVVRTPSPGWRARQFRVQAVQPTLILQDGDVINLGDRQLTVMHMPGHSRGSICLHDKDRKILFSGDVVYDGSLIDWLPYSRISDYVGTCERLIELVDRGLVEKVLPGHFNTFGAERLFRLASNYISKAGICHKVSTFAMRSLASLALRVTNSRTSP
Sequence of UniProt P45983 (P45983 whole entry, looked up): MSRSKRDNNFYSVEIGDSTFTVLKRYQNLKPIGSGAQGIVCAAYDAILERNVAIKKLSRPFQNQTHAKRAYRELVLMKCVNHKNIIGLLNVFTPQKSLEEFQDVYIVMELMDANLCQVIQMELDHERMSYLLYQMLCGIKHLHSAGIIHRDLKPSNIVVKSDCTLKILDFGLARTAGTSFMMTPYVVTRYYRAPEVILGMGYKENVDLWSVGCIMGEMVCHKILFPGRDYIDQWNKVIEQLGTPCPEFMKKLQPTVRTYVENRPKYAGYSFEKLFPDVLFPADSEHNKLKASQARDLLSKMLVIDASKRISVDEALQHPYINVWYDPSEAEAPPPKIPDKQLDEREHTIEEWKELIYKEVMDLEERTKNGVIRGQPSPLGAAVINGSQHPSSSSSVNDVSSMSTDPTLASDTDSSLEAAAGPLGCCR
Sequence of UniProt Q6P0Q8 (Q6P0Q8 whole entry, looked up): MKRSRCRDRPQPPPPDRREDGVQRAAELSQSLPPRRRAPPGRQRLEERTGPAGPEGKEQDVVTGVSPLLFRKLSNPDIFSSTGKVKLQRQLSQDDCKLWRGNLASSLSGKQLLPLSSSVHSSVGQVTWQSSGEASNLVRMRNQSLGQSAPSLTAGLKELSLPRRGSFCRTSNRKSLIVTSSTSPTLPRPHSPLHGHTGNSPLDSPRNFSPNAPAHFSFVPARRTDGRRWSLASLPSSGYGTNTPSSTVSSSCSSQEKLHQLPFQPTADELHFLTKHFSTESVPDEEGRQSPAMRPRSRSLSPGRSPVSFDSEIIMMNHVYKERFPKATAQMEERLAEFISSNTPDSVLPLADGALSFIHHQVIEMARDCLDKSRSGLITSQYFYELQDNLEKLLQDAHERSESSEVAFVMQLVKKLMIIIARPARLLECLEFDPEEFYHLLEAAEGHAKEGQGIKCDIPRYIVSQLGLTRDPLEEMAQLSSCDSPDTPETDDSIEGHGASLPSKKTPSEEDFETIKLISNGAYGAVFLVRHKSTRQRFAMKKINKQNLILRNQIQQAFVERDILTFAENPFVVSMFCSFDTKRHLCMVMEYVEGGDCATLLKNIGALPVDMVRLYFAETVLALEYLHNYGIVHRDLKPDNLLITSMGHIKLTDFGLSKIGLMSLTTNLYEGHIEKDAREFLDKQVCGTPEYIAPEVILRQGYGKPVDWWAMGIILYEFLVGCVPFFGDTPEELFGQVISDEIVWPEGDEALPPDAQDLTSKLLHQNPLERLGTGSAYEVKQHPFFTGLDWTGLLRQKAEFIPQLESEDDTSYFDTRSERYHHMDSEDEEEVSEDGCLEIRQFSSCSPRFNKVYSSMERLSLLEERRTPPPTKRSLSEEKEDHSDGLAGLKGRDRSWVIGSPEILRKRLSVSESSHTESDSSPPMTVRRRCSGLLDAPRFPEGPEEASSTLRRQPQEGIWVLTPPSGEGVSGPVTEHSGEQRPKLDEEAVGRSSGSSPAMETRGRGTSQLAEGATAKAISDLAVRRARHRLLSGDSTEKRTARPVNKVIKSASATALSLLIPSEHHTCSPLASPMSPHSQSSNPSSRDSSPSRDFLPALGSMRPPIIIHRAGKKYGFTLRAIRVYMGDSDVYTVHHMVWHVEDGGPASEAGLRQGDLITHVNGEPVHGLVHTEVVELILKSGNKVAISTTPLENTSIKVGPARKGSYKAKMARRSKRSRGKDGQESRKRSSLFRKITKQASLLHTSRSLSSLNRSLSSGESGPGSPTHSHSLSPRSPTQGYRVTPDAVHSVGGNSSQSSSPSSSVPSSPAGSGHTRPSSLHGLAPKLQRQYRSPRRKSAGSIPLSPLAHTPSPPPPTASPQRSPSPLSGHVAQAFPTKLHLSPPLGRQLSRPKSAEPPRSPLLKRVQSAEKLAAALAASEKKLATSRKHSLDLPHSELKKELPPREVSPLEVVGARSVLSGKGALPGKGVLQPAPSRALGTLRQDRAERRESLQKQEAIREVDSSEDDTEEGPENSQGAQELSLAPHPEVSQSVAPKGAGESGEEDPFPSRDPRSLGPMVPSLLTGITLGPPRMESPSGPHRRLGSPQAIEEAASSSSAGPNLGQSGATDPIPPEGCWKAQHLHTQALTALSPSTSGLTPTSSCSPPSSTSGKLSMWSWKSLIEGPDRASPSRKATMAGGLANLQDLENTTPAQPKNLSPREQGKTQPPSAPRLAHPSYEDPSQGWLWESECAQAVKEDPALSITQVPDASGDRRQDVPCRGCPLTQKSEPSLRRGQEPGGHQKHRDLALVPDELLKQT
Sequence of UniProt Q7Z3D4 (Q7Z3D4 whole entry, looked up): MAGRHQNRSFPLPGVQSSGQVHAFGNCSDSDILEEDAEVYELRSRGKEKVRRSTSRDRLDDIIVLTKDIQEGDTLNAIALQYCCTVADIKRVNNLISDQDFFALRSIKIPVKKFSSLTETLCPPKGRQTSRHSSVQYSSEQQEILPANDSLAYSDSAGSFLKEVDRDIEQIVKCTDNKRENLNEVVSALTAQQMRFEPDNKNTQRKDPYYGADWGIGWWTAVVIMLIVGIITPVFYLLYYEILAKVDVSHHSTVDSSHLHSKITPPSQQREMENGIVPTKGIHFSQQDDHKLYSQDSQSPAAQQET
Sequence of UniProt Q9H9A6 (Q9H9A6 whole entry, looked up): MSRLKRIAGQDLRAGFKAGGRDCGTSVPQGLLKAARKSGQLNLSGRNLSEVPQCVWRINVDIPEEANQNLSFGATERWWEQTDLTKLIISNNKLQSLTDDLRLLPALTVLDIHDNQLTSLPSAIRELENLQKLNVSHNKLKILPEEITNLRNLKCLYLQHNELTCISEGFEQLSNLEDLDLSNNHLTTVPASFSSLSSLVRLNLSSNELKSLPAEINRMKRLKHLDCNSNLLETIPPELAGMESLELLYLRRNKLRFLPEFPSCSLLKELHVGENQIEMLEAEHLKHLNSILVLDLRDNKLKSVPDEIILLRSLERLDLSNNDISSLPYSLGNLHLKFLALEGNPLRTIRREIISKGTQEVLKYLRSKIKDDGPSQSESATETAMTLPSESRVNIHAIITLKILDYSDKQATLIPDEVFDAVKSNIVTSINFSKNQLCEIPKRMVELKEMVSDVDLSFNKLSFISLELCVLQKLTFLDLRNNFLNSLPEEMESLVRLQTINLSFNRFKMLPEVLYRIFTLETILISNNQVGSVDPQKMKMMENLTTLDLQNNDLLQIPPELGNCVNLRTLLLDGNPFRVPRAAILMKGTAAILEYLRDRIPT
Sequence of UniProt Q16659 (Q16659 whole entry, looked up): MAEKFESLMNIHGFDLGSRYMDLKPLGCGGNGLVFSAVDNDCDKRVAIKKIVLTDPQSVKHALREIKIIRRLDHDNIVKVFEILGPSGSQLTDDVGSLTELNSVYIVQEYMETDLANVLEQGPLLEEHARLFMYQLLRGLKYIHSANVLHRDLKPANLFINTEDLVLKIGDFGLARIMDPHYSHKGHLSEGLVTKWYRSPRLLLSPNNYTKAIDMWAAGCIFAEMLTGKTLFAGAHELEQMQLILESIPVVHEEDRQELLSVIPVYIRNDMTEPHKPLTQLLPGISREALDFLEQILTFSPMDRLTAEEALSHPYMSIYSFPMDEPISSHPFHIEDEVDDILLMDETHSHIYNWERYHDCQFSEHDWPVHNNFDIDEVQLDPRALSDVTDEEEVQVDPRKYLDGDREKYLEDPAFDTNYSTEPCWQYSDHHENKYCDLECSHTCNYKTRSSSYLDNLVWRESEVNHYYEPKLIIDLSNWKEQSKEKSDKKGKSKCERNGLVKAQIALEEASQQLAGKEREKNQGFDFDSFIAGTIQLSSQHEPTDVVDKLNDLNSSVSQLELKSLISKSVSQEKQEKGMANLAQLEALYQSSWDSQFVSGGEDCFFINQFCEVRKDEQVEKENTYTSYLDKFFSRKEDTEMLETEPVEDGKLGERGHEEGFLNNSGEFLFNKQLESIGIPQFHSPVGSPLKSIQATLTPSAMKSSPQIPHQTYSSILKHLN

Target	log2 fold change (lapatinib)	log2 fold change (pictilisib)	log2 fold change (crizotinib)	log2 fold change [1]	log2 fold change (duvelisib)	log2 fold change (gandotinib)	log2 fold change (tozasertib)	log2 fold change (doramapimod)	log2 fold change (bafetinib)	log2 fold change [2]
MBLAC2 (UniProt Q68D91)	-0.012	-0.008	0.025	-0.027	0.038	0.036	0.084	0.033	-0.049	0.006
LRCH3 (UniProt Q96II8)	-0.008	-0.08	-0.114	-0.046	-0.012	0.027	0.012	0.099	-0.104	0.059
MAST2 (UniProt Q6P0Q8)	0.012	0.161	-0.004	-0.171	-0.065	-0.07	0.148	-0.034	-0.289	-0.092
LRPPRC (UniProt P42704)	-0.01	0.048	-0.062	0.058	-0.005	-0.189	0.023	0.022	-0.008	0.045
MCMBP (UniProt Q9BTE3)	0.008	-0.027	-0.032	0.048	0.002	-0.083	-0.007	-0.001	-0.007	-0.048
MORC3 (UniProt Q14149)	0.021	-0.037	-0.02	0.005	-0.001	-0.053	0.001	0.024	-0.001	0.014
MRPL12 (UniProt P52815)	0.094	-0.019	0.086	-0.1	0.011	0	0.077	-0.031	-0.073	0.035
MED25 isoform 3 (UniProt Q71SY5)	0.018	-0.05	-0.05	0.053	0.063	-0.095	-0.109	-0.042	-0.023	-0.052
KNSTRN (UniProt Q9Y448)	0.013	0.05	0.029	0.065	-0.009	-0.024	0.026	-0.052	0.024	-0.056
LBR (UniProt Q14739)	-0.071	-0.068	0.063	0.159	-0.039	-0.285 (active)	-0.003	-0.06	-0.114	-0.096
MINK1 (UniProt Q8N4C8)	-0.084	-0.02	-0.149	0.271	0.026	-0.102	0.014	0.24	-0.158	0.249
LYAR (UniProt Q9NX58)	0	0.025	0.005	0.269 (active)	0.017	-0.119	-0.025	-0.017	-0.008	-0.099
MAP2K3 isoform 3 (UniProt P46734)	-0.014	-0.102	-0.043	-0.021	0.124	0.038	0.017	-0.047	-0.012	-0.035
MAP1S (UniProt Q66K74)	0.009	-0.06	-0.016	-0.021	0.004	-0.065	0.035	0.003	-0.03	0.049
LYSMD3 (UniProt Q7Z3D4)	-0.039	-0.039	-0.018	-0.273	0.066	0.307	0.058	0.041	-0.057	0.23
MMS19 isoform 8 (UniProt Q96T76)	-0.03	-0.04	-0.074	0.049	-0.003	-0.101	-0.004	0.023	-0.066	0.004
MAP4 (UniProt E7EVA0)	0.002	-0.054	-0.163	-0.096	0.012	0.007	0.055	0.017	-0.055	0.008
LRRC40 (UniProt Q9H9A6)	-0.004	-0.012	-0.007	0.015	-0.025	-0.088	0.014	0.009	-0.028	-0.032
MED14 (UniProt O60244)	-0.032	-0.006	-0.016	-0.058	-0.033	-0.016	0.046	-0.028	-0.036	0.037
LTN1 isoform 3 (UniProt O94822)	0.086	-0.017	-0.046	0.027	-0.029	-0.18	0.003	0.009	-0.071	0.007
MED8 isoform 2 (UniProt Q96G25)	0.005	-0.051	0.014	0.269 (active)	0.023	-0.026	0.047	0.069	-0.031	-0.044
MACO1 (UniProt Q8N5G2)	0.016	0.041	0.003	-0.019	0.015	-0.008	0.138	-0.035	-0.001	-0.001
LUZP1 (UniProt Q86V48)	-0.006	-0.02	-0.012	0.008	-0.026	0.036	-0.011	-0.009	-0.034	-0.011
MAPK6 (UniProt Q16659)	-0.038	-0.021	0.025	0.075	-0.008	-0.042	-0.024	-0.006	-0.028	-0.045
KRR1 (UniProt Q13601)	-0.039	0.03	-0.228	0.05	-0.037	-0.097	-0.038	0.127	-0.039	0.002
LIMK1 (UniProt P53667)	0.049	-0.087	0.276	0.029	0.109	-0.03	0.096	-0.009	-0.348	0.138
MORC2 (UniProt Q9Y6X9)	0.016	0.015	-0.012	-0.049	0.04	-0.032	0.008	0.012	-0.032	0.043
KIF2A isoform 4 (UniProt O00139)	-0.004	-0.006	-0.004	0.026	0.022	-0.066	0.01	0.055	-0.006	0.037
MAPK8 isoform 3 (UniProt P45983)	-0.042	0.192	-0.089	-0.022	-0.07	0.281	-0.007	-0.049	-0.014	-0.037
